The supplement of paper PMC10849652
The full data set covers some 7,900 targets. This sample favours those with a hit. About 0.6% of all pairs of compound and target were hits.

Key:
Assay in all cases: log2 fold change, soluble protein after heating vs DMSO (PISA); higher = thermal stabilisation; K562 cells, 10 uM, 30 min; active = over 0.2 and 3.5 SD of the protein, either way, in both replicates (recomputed)
dasatinib = compound: Cc1nc(Nc2ncc(C(=O)Nc3c(C)cccc3Cl)s2)cc(N2CCN(CCO)CC2)n1 [dasatinib]
Outline: (§1)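 Soluble protein was defined as the supernatant after 21,000xg for 90 min. It came from K562 cells at 2×10^6 cells/mL given 10 μM compound for 30 min, heated in aliquots for 3 min across 48°C-58°C, pooled, and extracted in PBS with 0.5% NP-40 at 4°C, and was quantified by TMTpro 16plex LC-MS/MS with equalised channel sums. Thermal stability against control samples, from duplicates, is reported as log2 fold change.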

[1] = compound: Cn1cc(-c2ccc3c(c2)CCN3C(=O)Cc2cccc(C(F)(F)F)c2)c2c(N)ncnc21
Outline: as §1

[2] = compound: Cn1cc(-c2ccc3nnc(C(F)(F)c4ccc5ncccc5c4)n3n2)cn1
Outline: as §1

tipifarnib = compound: Cn1cncc1[C@@](N)(c1ccc(Cl)cc1)c1ccc2c(c1)c(-c1cccc(Cl)c1)cc(=O)n2C [tipifarnib]
Outline: as §1

bafetinib = compound: Cc1ccc(NC(=O)c2ccc(CN3CC[C@H](N(C)C)C3)c(C(F)(F)F)c2)cc1Nc1nccc(-c2cncnc2)n1 [bafetinib]
Outline: as §1

nilotinib = compound: Cc1cn(-c2cc(NC(=O)c3ccc(C)c(Nc4nccc(-c5cccnc5)n4)c3)cc(C(F)(F)F)c2)cn1 [nilotinib]
Outline: as §1

[3] = compound: Cc1nc(Nc2n[nH]c3c2CN(C(=O)N[C@H](CN(C)C)c2ccccc2)C3(C)C)c2sccc2n1
Outline: as §1

[4] = compound: Cc1ncc(-c2ccnc(Nc3ccc(S(C)(=O)=O)cc3)n2)n1C(C)C
Outline: as §1

mubritinib = compound: FC(F)(F)c1ccc(/C=C/c2nc(COc3ccc(CCCCn4ccnn4)cc3)co2)cc1 [mubritinib]
Outline: as §1

[5] = compound: Cc1cccc(CC(=O)N2CCc3c2ccc(-c2cn(C)c4ncnc(N)c24)c3F)n1
Outline: as §1

Measured: log2 fold change

DCP2 (UniProt Q8IU60)
inactive: dasatinib 0.02 | [1] -0.021 | [2] -0.033 | tipifarnib -0.112

DDX11 (UniProt Q96FC9)
Sequence of UniProt Q96FC9 (Q96FC9 whole entry, looked up): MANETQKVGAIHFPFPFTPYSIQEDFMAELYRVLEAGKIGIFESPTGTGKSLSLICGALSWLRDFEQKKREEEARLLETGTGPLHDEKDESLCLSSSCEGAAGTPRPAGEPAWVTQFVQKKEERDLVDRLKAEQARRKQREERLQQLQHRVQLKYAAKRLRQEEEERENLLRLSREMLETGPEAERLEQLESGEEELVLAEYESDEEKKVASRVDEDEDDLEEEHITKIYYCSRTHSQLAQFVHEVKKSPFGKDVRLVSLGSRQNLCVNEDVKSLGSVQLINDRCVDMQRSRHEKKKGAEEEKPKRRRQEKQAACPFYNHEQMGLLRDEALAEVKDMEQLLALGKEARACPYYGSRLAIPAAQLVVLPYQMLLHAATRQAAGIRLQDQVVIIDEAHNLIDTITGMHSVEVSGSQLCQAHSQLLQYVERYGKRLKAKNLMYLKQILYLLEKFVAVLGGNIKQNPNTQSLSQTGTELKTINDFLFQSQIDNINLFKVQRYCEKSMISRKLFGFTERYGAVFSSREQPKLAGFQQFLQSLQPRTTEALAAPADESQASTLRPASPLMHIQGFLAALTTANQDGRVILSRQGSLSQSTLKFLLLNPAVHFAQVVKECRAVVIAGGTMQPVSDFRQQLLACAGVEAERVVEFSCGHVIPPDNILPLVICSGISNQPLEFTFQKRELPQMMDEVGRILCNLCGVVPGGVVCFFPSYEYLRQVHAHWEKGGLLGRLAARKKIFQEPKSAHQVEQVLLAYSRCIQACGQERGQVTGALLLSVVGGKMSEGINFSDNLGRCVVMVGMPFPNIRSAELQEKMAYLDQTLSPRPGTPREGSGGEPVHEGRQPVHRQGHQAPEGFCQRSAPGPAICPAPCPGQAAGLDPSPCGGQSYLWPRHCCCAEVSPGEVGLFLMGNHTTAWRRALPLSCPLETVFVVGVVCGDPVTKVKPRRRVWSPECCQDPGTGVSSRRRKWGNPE
inactive: bafetinib -0.012 | nilotinib 0.098 | [3] 0.033 | dasatinib 0.061 | [4] 0.098 | [2] -0.132 | tipifarnib 0.005 | mubritinib -0.015

ELAC1 (UniProt Q9H777)
Sequence of UniProt Q9H777 (Q9H777 whole entry, looked up): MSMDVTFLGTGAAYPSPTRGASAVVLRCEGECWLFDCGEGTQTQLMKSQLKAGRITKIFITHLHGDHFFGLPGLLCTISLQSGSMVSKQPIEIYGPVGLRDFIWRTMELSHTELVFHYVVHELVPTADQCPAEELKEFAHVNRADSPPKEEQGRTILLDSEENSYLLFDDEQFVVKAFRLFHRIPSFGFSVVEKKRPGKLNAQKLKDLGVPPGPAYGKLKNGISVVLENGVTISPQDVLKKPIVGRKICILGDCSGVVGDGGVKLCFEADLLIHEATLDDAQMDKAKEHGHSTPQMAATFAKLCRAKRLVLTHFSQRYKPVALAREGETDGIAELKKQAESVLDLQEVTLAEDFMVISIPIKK
inactive: [5] 0.124 | nilotinib 0.145 | [3] -0.111 | dasatinib -0.073 | [4] -0.103 | [1] -0.032 | tipifarnib 0.036

DDX46, A0A0C4DG89
inactive: nilotinib 0.151 | [3] -0.322 | [4] 0.032 | mubritinib 0.242

EEF1D isoform 3 (UniProt P29692)
inactive: mubritinib -0.014

DOP1A (UniProt Q5JWR5)
inactive: bafetinib -0.091 | mubritinib 0.127

DENND10 (UniProt Q8TCE6)
inactive: bafetinib 0.033 | nilotinib -0.266 | [3] -0.032 | dasatinib -0.129 | [4] -0.353 | [1] -0.131 | [2] -0.064 | tipifarnib 0.034 | mubritinib 0.077

DCAF12 (UniProt Q5T6F0)
inactive: [5] 0.124 | mubritinib 0.087

ERF (UniProt P50548)
inactive: [5] 0.194

EZH2 isoform 2 (UniProt Q15910)
Sequence of UniProt Q15910 (Q15910 whole entry, looked up): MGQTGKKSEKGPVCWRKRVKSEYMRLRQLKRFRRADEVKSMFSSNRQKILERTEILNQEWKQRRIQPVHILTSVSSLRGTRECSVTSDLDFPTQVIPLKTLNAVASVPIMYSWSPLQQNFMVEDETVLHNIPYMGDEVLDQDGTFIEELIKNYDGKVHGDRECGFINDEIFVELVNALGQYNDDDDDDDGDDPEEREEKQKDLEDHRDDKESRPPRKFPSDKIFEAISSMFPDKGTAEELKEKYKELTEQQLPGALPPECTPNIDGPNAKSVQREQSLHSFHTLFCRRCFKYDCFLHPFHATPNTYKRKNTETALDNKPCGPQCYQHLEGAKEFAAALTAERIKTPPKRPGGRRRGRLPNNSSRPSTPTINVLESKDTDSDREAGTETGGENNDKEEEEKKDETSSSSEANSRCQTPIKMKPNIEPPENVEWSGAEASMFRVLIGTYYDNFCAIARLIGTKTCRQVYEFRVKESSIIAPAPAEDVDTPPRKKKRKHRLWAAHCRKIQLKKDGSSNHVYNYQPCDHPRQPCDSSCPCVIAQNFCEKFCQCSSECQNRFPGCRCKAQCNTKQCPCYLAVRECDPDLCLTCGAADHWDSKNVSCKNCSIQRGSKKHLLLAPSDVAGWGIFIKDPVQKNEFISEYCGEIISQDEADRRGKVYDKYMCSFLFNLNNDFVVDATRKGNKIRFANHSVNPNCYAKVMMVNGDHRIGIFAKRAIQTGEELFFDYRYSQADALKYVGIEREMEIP
inactive: bafetinib 0.146 | dasatinib -0.113 | [1] 0.055 | tipifarnib -0.021 | mubritinib -0.097

DHRS13 (UniProt Q6UX07)
inactive: [5] -0.208 | nilotinib 0.197 | [3] -0.153 | dasatinib 0.005 | [4] -0.106 | [1] 0.021 | [2] -0.168 | mubritinib 0.049

DCAF4 (UniProt Q8WV16)
Sequence of UniProt Q8WV16 (Q8WV16 whole entry, looked up): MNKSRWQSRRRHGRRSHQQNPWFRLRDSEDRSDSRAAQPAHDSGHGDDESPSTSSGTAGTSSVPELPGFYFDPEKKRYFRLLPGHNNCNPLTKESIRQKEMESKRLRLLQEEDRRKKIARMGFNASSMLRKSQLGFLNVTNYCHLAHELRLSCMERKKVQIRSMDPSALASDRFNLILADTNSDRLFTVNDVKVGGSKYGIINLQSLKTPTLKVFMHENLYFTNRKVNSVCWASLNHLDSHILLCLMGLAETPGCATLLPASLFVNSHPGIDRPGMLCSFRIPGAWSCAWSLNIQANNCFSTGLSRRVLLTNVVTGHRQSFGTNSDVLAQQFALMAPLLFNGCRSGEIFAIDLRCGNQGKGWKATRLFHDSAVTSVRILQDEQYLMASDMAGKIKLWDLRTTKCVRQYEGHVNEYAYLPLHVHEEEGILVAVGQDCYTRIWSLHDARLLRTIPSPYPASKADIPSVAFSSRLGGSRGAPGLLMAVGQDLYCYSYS
active: [5] -0.423
inactive: nilotinib -0.204 | [3] -0.007 | dasatinib 0.11 | [4] -0.093 | [2] 0.079 | mubritinib 0.094

DNAL1 (UniProt Q4LDG9)
inactive: bafetinib 0.035 | dasatinib 0.017 | [1] 0.186 | [2] 0.012

FAM135A (UniProt Q9P2D6)
inactive: nilotinib 0.054 | [3] -0.138 | [4] -0.054

FAM193B (UniProt Q96PV7)
Sequence of UniProt Q96PV7 (Q96PV7 whole entry, looked up): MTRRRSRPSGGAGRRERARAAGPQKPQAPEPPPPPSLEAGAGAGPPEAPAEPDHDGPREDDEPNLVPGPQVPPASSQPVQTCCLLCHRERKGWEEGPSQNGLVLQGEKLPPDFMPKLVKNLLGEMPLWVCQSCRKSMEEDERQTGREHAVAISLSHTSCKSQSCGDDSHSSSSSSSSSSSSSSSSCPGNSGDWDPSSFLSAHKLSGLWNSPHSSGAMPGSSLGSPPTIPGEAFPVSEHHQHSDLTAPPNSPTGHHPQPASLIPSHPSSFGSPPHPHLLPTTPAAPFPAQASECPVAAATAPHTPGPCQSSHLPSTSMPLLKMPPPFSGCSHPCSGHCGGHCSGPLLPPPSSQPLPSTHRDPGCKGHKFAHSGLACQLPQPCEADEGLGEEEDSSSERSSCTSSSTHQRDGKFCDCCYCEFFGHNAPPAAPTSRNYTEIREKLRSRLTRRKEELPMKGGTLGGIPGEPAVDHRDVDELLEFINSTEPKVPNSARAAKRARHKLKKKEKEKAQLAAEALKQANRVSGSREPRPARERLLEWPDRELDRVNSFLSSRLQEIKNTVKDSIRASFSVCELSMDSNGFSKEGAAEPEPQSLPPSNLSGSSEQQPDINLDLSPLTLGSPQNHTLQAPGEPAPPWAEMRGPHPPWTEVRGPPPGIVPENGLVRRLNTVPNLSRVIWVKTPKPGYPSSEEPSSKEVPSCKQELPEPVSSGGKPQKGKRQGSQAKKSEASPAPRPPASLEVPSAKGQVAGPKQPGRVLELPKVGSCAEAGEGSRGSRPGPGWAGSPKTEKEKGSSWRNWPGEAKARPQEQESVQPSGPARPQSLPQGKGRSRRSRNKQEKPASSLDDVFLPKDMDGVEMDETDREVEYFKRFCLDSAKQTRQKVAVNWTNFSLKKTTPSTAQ
inactive: bafetinib 0.19 | dasatinib -0.01 | [1] 0.171 | tipifarnib -0.027

CTSS (UniProt P25774)
Sequence of UniProt P25774 (P25774 whole entry, looked up): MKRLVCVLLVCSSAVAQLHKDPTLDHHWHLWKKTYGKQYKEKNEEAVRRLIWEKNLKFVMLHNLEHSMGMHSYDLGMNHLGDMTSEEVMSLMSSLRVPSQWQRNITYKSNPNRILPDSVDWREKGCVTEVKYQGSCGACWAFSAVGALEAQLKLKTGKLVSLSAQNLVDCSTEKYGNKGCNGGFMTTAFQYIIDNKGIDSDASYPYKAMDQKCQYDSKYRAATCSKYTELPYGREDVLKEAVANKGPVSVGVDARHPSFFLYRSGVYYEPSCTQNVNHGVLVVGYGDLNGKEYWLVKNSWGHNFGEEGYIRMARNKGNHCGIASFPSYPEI
inactive: [5] -0.063 | dasatinib 0.052 | [1] -0.07 | [2] -0.028

DBNL (UniProt Q9UJU6)
inactive: [1] 0.308

EID1 (UniProt Q9Y6B2)
inactive: [5] -0.438 | nilotinib -0.022 | [3] -0.084 | [4] -0.032 | tipifarnib -0.097 | mubritinib 0.208

EPHB4 (UniProt P54760)
inactive: [2] -0.051 | tipifarnib -0.257 | mubritinib 0.176

DYNC1I2 isoform 2 (UniProt Q13409)
Sequence of UniProt Q13409 (Q13409 whole entry, looked up): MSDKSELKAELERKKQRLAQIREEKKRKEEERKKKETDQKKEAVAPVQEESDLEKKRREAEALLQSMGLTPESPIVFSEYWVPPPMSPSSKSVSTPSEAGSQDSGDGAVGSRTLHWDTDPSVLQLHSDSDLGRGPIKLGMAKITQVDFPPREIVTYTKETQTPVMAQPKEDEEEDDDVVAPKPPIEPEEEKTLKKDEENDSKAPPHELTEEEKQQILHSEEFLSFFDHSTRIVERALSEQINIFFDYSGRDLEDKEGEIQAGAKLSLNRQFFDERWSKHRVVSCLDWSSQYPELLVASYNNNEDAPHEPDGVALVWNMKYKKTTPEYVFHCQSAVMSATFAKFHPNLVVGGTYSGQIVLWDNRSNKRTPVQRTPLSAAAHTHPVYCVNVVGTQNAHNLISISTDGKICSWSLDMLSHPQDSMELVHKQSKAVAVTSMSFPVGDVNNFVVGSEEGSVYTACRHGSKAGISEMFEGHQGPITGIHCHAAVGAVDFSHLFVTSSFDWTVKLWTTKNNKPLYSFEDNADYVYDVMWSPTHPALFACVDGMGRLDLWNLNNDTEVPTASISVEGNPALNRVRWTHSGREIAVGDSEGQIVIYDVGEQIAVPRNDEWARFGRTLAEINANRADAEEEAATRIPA
inactive: bafetinib -0.038 | [1] -0.311 | [2] -0.067 | tipifarnib 0.177 | mubritinib 0.067

DOLPP1 (UniProt Q86YN1)
Sequence of UniProt Q86YN1 (Q86YN1 whole entry, looked up): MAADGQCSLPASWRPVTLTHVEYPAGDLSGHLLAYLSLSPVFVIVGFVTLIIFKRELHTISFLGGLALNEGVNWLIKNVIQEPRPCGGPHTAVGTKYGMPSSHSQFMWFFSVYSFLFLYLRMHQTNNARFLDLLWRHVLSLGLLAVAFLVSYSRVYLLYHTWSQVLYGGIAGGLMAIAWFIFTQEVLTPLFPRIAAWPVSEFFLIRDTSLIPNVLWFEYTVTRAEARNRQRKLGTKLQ
inactive: bafetinib -0.089 | nilotinib 0.035 | [3] -0.062 | [4] -0.023 | [1] -0.045 | [2] -0.006 | tipifarnib 0.075 | mubritinib 0.021

EIF3J isoform 2 (UniProt O75822)
Sequence of UniProt O75822 (O75822 whole entry, looked up): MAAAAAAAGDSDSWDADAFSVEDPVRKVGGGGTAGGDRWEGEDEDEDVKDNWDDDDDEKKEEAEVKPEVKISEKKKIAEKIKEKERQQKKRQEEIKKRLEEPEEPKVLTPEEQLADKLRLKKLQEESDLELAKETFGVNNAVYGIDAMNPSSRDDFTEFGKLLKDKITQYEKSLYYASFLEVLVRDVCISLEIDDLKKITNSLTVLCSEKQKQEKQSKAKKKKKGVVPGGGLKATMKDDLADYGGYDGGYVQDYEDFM
inactive: bafetinib -0.033 | nilotinib -0.101 | [3] -0.016 | dasatinib 0.017 | [4] -0.013 | tipifarnib 0.078 | mubritinib 0.1

EIF4G3 isoform 3 (UniProt O43432)
inactive: bafetinib -0.01 | nilotinib -0.043 | [3] -0.12 | dasatinib -0.006 | [4] 0.052 | [1] -0.073 | [2] 0.056 | tipifarnib 0.083 | mubritinib -0.005

DENND1A isoform 6 (UniProt Q8TEH3)
inactive: bafetinib -0.086 | tipifarnib -0.113

EIF4E2 (UniProt O60573)
inactive: bafetinib -0.055 | nilotinib -0.094 | [3] -0.052 | dasatinib -0.232 | [4] -0.004 | [1] 0.082 | [2] -0.059 | tipifarnib -0.127 | mubritinib 0.035

ELF1 (UniProt P32519)
inactive: nilotinib 0.096 | [3] -0.028 | dasatinib -0.134 | [4] 0.122 | [1] 0.003 | [2] 0.049 | tipifarnib -0.024

EIF4G1 (UniProt Q04637)
inactive: [5] 0.017 | dasatinib -0.191 | [1] -0.032
